From PubChem
CaV13 FRET inh – Primary screen for inhibitors of IQ motif and Ca2+-dependent inactivation inhibitor domain binding in CACNA1D, Förster resonance energy transfer in living cells, …; HEK cells, CFP/YFP FRET ICDI-IQ, plate reader, 10 min; percent FRET-ratio fall versus neutral wells; inhibition, % at 12.3 µM; actives 0.098% (n = 340,000);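 active means mean replicate inhibition of at least 30% and at least 1% of replicates passing that level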;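 further: 0% = median of the neutral control wells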
GSIS activator – GLuc luminescence reporter in INS-1E cells, primary screen for activators of glucose-dependent secretion of insulin; INS-1E GLuc reporter insulin secretion, 2-3 h; AID 743287, 2014; actives 0.61% (n = 370,000); activation, % at 16.6 µM;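 active means lowest replicate activation of at least 40%, so every replicate reaches that level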;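 further: 0% = median of neutral control wells and 100% = median of IBMX positive control wells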
Ecoli rRNA inh – reduced GFP signal of wild-type E. coli, primary screen, bacterial rRNA inhibitor project, GFP/RFP fluorescence, OD600, single point; E. coli WT GFP vs humanized-ribosome RFP mutants, 24 h; hits give low values; DMSO median 0, no signal -100; GFP signal change (wild-type ribosome), % (no concentration beside the values); actives 1.6% (n = 350,000);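 active means significant combined selectivity score with lowered wild-type GFP, culture density cut under 30%, mutant RFP and density less affected; inactive means any of these conditions unmet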
ERAP1 inh – human ERAP1 aminopeptidase inhibitors, primary screen, biochemical, single point, plate reader | Endoplasmic reticulum aminopeptidase 1 (Homo sapiens), Q9NZ08 | recombinant ERAP1, Leu-AMC fluorescence, 60 min | inhibition, % at 10.7 µM | actives 0.15% (n = 340,000) | AID 652197, 2013;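 active means mean replicate inhibition of at least 30%, or all replicates individually reaching that 30% level; inactive means mean below 30% and not every replicate reaching it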;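 further: 0% = neutral control wells and 100% = L-leucinethiol positive control wells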
Target sequence (Q9NZ08 whole entry, looked up): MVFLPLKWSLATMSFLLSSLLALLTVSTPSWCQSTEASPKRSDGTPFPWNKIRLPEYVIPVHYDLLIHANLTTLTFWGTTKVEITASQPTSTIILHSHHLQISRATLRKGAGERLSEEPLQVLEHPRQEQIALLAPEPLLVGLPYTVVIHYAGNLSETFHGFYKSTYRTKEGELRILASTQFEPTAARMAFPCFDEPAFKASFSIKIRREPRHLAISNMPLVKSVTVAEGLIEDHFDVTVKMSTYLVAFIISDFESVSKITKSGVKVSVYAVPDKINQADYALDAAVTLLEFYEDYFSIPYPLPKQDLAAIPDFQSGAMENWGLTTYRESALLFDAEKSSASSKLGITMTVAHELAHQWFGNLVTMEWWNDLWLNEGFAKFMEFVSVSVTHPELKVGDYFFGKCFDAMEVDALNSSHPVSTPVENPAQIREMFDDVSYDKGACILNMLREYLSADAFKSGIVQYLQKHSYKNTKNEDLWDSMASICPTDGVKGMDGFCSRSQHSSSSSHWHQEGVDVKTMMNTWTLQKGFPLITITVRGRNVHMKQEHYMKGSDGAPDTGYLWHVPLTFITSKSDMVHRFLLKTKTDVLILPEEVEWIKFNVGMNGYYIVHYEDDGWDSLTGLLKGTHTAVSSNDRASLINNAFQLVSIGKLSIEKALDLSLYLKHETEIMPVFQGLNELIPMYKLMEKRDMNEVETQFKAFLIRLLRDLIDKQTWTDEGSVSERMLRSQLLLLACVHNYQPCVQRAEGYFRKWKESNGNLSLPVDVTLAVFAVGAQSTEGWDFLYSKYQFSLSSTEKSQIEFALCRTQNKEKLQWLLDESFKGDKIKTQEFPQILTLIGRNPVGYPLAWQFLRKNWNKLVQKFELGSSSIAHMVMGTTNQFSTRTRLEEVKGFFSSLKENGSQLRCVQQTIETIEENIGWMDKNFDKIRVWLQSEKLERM
DENV2 CPE rescue – inhibitors of DENV2 cytopathic effect, primary screen, cell-based, plate reader, single concentration. DENV2-infected cells, cytopathic effect rescue. CPE inhibition, % at 9.99 µM. actives 1.7% (n = 350,000); in the data active means CPE inhibition above about 20%, passing the limit was not always enough; tested in BHK-21 cells;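 further: 0% = median of neutral control wells and 100% = median of positive control wells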
PGC1a acetyl inh – inhibitors of PGC1a acetylation signal, primary screen, cell-based, U2OS, AlphaScreen, inhibitor mode. AlphaScreen anti-acetyl-lysine; with virally co-expressed GCN5 acetyltransferase. inhibition, % at 15.6 µM. actives 0.17% (n = 350,000). AID 651687, 2012;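 active means every replicate shows inhibition of at least 40%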;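 further: 0% = neutral control wells and 100% = positive control wells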
Active calls of the source: *. Compounds with a hit are over-represented: about 3.2% of the library has one in this group of screens.

What do the screens show for `O=C(NCc1ccc(-c2nc3ccccc3s2)cc1)c1ccco1`?
CaV13 FRET inh: -2; GSIS activator: 5; Ecoli rRNA inh: -20*; ERAP1 inh: -2; DENV2 CPE rescue: -3; PGC1a acetyl inh: -10

How did CCOC(=O)Cn1c(-c2ccccc2)nc2ccccc2c1=O do in these assays?
CaV13 FRET inh: -8; GSIS activator: -3; PGC1a acetyl inh: 13

Results for CC(=O)Oc1ccc(C(=O)Nc2cc(C)on2)cc1 ?
CaV13 FRET inh: 56*; GSIS activator: 4; Ecoli rRNA inh: 12; ERAP1 inh: 1; DENV2 CPE rescue: -2

Results for CC(C)CNC(=O)C1(C)CCCN1C(=O)c1cncc(Br)c1 (stereo unspecified) ?
CaV13 FRET inh: -5; GSIS activator: 4; Ecoli rRNA inh: 8; ERAP1 inh: -3; DENV2 CPE rescue: 26*; PGC1a acetyl inh: -12

Results for CO[C@H]1CN(C)C(=O)c2ccc(NS(C)(=O)=O)cc2OC[C@H](C)N(C(=O)CC2CC2)C[C@H]1C ?
GSIS activator: 4; Ecoli rRNA inh: 3; ERAP1 inh: 4; DENV2 CPE rescue: -1; PGC1a acetyl inh: -7

What do the screens show for `COc1ccc2c3c([nH]c2c1)[C@H](CO)N(C(=O)Nc1ccc(F)cc1)CC31CN(C(=O)Cc2ccncc2)C1`?
GSIS activator: 11; Ecoli rRNA inh: 0; ERAP1 inh: 5; DENV2 CPE rescue: -9; PGC1a acetyl inh: 3

How did CCCC#Cc1ccc([C@@H]2[C@@H](CO)N3CCCCN(Cc4cncnc4)C[C@H]23)cc1 do in these assays?
GSIS activator: 9; Ecoli rRNA inh: 7; PGC1a acetyl inh: -1

Results for C[C@H](CO)N1C[C@H](C)[C@@H](CN(C)S(=O)(=O)c2ccc(Cl)cc2)Oc2c(NC(=O)NC3CCCCC3)cccc2C1=O ?
GSIS activator: -19; Ecoli rRNA inh: -6; ERAP1 inh: 1; DENV2 CPE rescue: 21*; PGC1a acetyl inh: 2

How did O=C(O)c1cccc(-n2sc3ccccc3c2=O)c1 do in these assays?
CaV13 FRET inh: 3; GSIS activator: 51; Ecoli rRNA inh: 12; ERAP1 inh: 90*; DENV2 CPE rescue: -17; PGC1a acetyl inh: -4

Results for CN1C(=O)c2cc(NC(=O)NC3CCCC3)ccc2OC[C@@H]2O[C@H](CC(=O)O)CC[C@H]21 ?
GSIS activator: -2; Ecoli rRNA inh: 3; ERAP1 inh: -2; DENV2 CPE rescue: 57*; PGC1a acetyl inh: -7

How did O=C([C@H]1[C@H](CO)[C@H]2Cn3c(ccc(-c4cccnc4)c3=O)[C@@H]1N2Cc1ccncc1)N1CCOCC1 do in these assays?
GSIS activator: -3; Ecoli rRNA inh: 4; ERAP1 inh: -2; DENV2 CPE rescue: -5

What do the screens show for `C[C@@H]1CN([C@@H](C)CO)C(=O)c2cc(NS(C)(=O)=O)ccc2O[C@@H](C)CCCCO[C@@H]1CN(C)C(=O)CCC(F)(F)F`?
GSIS activator: 2; Ecoli rRNA inh: -1; ERAP1 inh: -1; DENV2 CPE rescue: 2; PGC1a acetyl inh: 16

How did COc1cc(/C=N/NS(=O)(=O)c2ccc(C(C)(C)C)cc2)cc([N+](=O)[O-])c1O do in these assays?
CaV13 FRET inh: -6; GSIS activator: -10; Ecoli rRNA inh: -36*; ERAP1 inh: 1; DENV2 CPE rescue: 12; PGC1a acetyl inh: 1

What do the screens show for `N#Cc1ccc(/C=C\c2nccc3c2[nH]c2ccccc23)cc1`?
CaV13 FRET inh: 38*; GSIS activator: -3; Ecoli rRNA inh: 14; ERAP1 inh: -5; DENV2 CPE rescue: 1; PGC1a acetyl inh: 10

What do the screens show for `COC(=O)C(CC#Cc1ccc2c(c1)[C@]1(C(=O)N2)[C@H](c2ccccc2OCCO)N2[C@H](c3ccccc3)[C@H](c3ccccc3)OC(=O)[C@H]2[C@@H]1C(=O)N1CCCCCCC1)C(=O)OC`?
ERAP1 inh: 12; DENV2 CPE rescue: -6; PGC1a acetyl inh: 2

How did C[C@H](CO)N1C[C@H](C)[C@H](CN(C)Cc2ccc(-c3ccccc3)cc2)Oc2ccc(NS(=O)(=O)c3cccs3)cc2CC1=O do in these assays?
GSIS activator: -4; Ecoli rRNA inh: -3; ERAP1 inh: 4; DENV2 CPE rescue: 51*; PGC1a acetyl inh: 0

What do the screens show for `CN=C1c2ccccc2CN1c1cccc(C(=O)OC)c1`?
CaV13 FRET inh: -7; GSIS activator: 89*; PGC1a acetyl inh: 4

What do the screens show for `C[C@H](CO)N1C[C@H](C)[C@@H](CN(C)S(=O)(=O)c2ccc(F)cc2)OCCCC[C@H](C)Oc2ccc(NS(C)(=O)=O)cc2C1=O`?
GSIS activator: 10; Ecoli rRNA inh: 2; ERAP1 inh: 3; DENV2 CPE rescue: 27*; PGC1a acetyl inh: -6

What do the screens show for `COc1ccccc1-c1ccc([C@H]2[C@@H](CO)N3CCCCN(C(=O)NC4CCCC4)C[C@H]23)cc1`?
GSIS activator: -28; Ecoli rRNA inh: 4; ERAP1 inh: 1; DENV2 CPE rescue: 23*; PGC1a acetyl inh: -17

Results for CC(=O)C1=C(C)N(Cc2ccc(Cl)cc2)C(=S)NC1c1ccccc1 (stereo unspecified) ?
CaV13 FRET inh: -2; GSIS activator: -20; Ecoli rRNA inh: -15; ERAP1 inh: 2; DENV2 CPE rescue: 15

How did CCOc1ccccc1C=C1SC(=S)NC1=O do in these assays?
CaV13 FRET inh: -3; GSIS activator: -30; Ecoli rRNA inh: -51; ERAP1 inh: -2; DENV2 CPE rescue: 35*; PGC1a acetyl inh: 0

How did O=C(COc1ccc(C(=O)O)cc1)Nc1cccc(C(F)(F)F)c1 do in these assays?
CaV13 FRET inh: -2; GSIS activator: 14; Ecoli rRNA inh: -3; ERAP1 inh: -29; PGC1a acetyl inh: 11

Results for COc1ccc(C(=O)Nc2cccnc2Cl)cc1OC ?
CaV13 FRET inh: -5; GSIS activator: 47*; Ecoli rRNA inh: 5; ERAP1 inh: 2; DENV2 CPE rescue: 5; PGC1a acetyl inh: 2

How did COc1cc(NC(=O)c2ccccc2)c(OC)cc1Cl do in these assays?
PGC1a acetyl inh: 49

How did CCCC#Cc1cnc2c(c1)C(=O)N([C@H](C)CO)C[C@H](C)[C@H](CN(C)Cc1ccc(C(=O)O)cc1)O2 do in these assays?
GSIS activator: 2; Ecoli rRNA inh: 2; ERAP1 inh: 10; DENV2 CPE rescue: -14; PGC1a acetyl inh: 11

Results for CCC/C(C#Cc1ccc(N(C)C)cc1)=C1/c2ccccc2C(=O)N1c1ccccc1 ?
CaV13 FRET inh: -30; GSIS activator: 18; Ecoli rRNA inh: 10; ERAP1 inh: -1; DENV2 CPE rescue: 12; PGC1a acetyl inh: -3

What do the screens show for `CCCC(=O)N(Cc1cc(=O)[nH]c2ccccc12)c1cccc(C)c1`?
CaV13 FRET inh: -4; GSIS activator: -3; Ecoli rRNA inh: -5; ERAP1 inh: -1; DENV2 CPE rescue: 29*; PGC1a acetyl inh: 7
